Results: paper PMC5540273 (PLoS ONE, 2017)

Experiments:
Details in all cases: concentration: 1 μM,replicates: in singlicate; n = 1
NIM1 = test system: T1, NIM1
T1 construct: gene MGC42105

NLK = test system: NLK
OSR1 = test system: T2, OSR1
T2 construct: gene OXSR1

PAK1 = test system: PAK1
PAK2 = test system: PAK2
PAK3 = test system: PAK3
PAK4 = test system: PAK4
PAK6 = test system: PAK6
PAK7 = test system: PAK7
PCTK1 = test system: T3, PCTK1
T3 construct: gene CDK16
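Also: KINOMEscan kinase panel screen.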

Compound	%Inh (NIM1)	%Inh (NLK)	%Inh (OSR1)	%Inh (PAK1)	%Inh (PAK2)	%Inh (PAK3)	%Inh (PAK4)	%Inh (PAK6)	%Inh (PAK7)	%Inh (PCTK1)
COC(=O)c1cccc(NC(=O)NC2CCN(c3ccnc(Nc4cc(OC)c(OC)c(OC)c4)n3)C2)c1 (stereo not shown) [GSK1379767]	40%	32%	0%	10%	0%	18%	5%	0%	18%	0%
O=C(Nc1ccc(Oc2ccc3nc(NC(=O)C4CC4)cn3n2)c(F)c1)c1cccn(-c2ccccc2)c1=O	0%	0%	0%	0%	0%	0%	0%	0%	0%	0%
COC(=O)Nc1nc2cc(Oc3ccc(NC(=O)Nc4cc(C(F)(F)F)ccc4Cl)cc3)ccc2[nH]1.Cl [GW697465]	26%	2%	10%	36%	29%	25%	0%	0%	2%	0%
CC(=O)Nc1nc2cnc(Nc3cc(NC(=O)c4cccc(CC(C)(C)C#N)c4)ccc3C)nc2s1	23%	1%	41%	25%	25%	28%	8%	21%	2%	25%
CS(=O)c1ccc(-c2coc3ccc(-c4n[nH]c(=O)o4)cc23)cc1 (stereo not shown)	7%	11%	83%	0%	36%	18%	4%	5%	19%	14%
Cc1ccc(Nc2ccnc(Nc3ccc4c(c3)CS(=O)(=O)C4)n2)cc1O.Cl [GW579362]	17%	97.5%	46%	26%	29%	20%	0%	28%	56%	17%
CN(c1ccc2c(c1)nc(NCc1ccc(F)cc1)n2C)c1ccnc(Nc2ccc(CS(C)(=O)=O)cc2)n1.Cl [GW813244]	0%	0%	0%	10%	35%	12%	15%	0%	0%	0%
CC(C(=O)NC1CCN(c2ccnc(Nc3ccc(F)cc3)n2)C1)c1ccc(Cl)cc1 (stereo not shown) [GSK1379713]	17%	0%	5%	5%	2%	0%	0%	0%	0%	3%
CN(c1ccccc1CNc1nc(Nc2ccc3c(c2)CC(=O)N3)ncc1C(F)(F)F)S(C)(=O)=O	0%	0%	0%	0%	0%	68%	2%	0%	11%	28%
Cn1ccc2ncnc(Oc3ccc(NC(=O)Nc4ccnc(C(F)(F)F)c4)c(Cl)c3)c21	0%	14%	0%	23%	13%	100%	7%	0%	0%	21%
NC(=O)c1ccc(-c2cc3ncnc(SCC(=O)O)c3s2)cc1	0%	0%	0%	0%	0%	0%	0%	0%	0%	0%
C[C@@H](Oc1cc(-n2cnc3cc(-c4cnn(C)c4)ccc32)sc1C(N)=O)c1ccccc1Cl [GSK580432]	64%	0%	12%	0%	13%	63%	0%	2%	0%	0%
CCn1c(-c2nonc2N)nc2cncc(Br)c21 [SB-738004]	37%	22%	0%	0%	16%	1%	7%	15%	32%	0%
Cn1ccc2ncnc(Oc3ccc(NC(=O)Nc4cncc(C(F)(F)F)c4)c(Cl)c3)c21	0%	9%	0%	25%	0%	0%	1%	0%	0%	0%
CSc1nccc(-c2c(-c3ccc(F)cc3)ncn2CCCN2CCOCC2)n1.Cl [SB-217146]	0%	0%	0%	3%	43%	0%	10%	0%	0%	0%
O=C(NOCC1CC1)c1cc(Br)c(F)c(F)c1Nc1ccc(I)cc1Cl	25%	0%	0%	2%	12%	16%	0%	0%	0%	0%
Cn1ccc2ncnc(Oc3ccc(NC(=O)Nc4cc(C(C)(C)C)on4)c(Cl)c3)c21	0%	67%	20%	20%	23%	46%	8%	1%	0%	27%

Compound	%Inh (NIM1)	%Inh (NLK)	%Inh (OSR1)	%Inh (PAK1)	%Inh (PAK2)	%Inh (PAK3)	%Inh (PAK4)	%Inh (PAK6)	%Inh (PAK7)	%Inh (PCTK1)
Cn1ccc2ncnc(Oc3ccc(NC(=O)Nc4cccc(C(F)(F)F)c4)c(Cl)c3)c21	0%	25%	0%	10%	17%	21%	15%	1%	1%	0%
C[C@@H]1CCN(C(=O)N2CCCC2)C[C@@H]1N(C)c1ncnc2[nH]ccc12	18%	0%	11%	0%	0%	25%	0%	0%	3%	5%
CN1CCN(CCCNc2nccc(-c3c(-c4ccc(F)cc4)nn4cc(C(N)=O)ccc34)n2)CC1 [GW622475]	9%	70%	19%	26%	22%	34%	0%	7%	24%	6%
Cn1cc(-c2cccc3c(N)c(C(N)=O)nnc23)cn1	9%	20%	24%	0%	2%	44%	1%	13%	18%	6%
OCCn1cc(-c2cnc3nnn(Cc4ccc5ncccc5c4)c3n2)cn1	0%	0%	0%	6%	13%	0%	11%	0%	0%	0%
Cc1n[nH]c2cc(Nc3ccnc(Nc4cccc(CN5CCOCC5)c4)n3)ccc12 [GW682569]	22%	18%	0%	0%	0%	0%	2%	1%	20%	0%
C[C@@H](Oc1cc(-n2cnc3cc(-c4ccncc4)ccc32)sc1C(N)=O)c1ccccc1Cl [GSK479719]	51%	0%	18%	21%	22%	27%	0%	5%	94.2%	1%
NC(=O)Nc1sc(-c2ccc(F)cc2)cc1C(N)=O [GW789449]	14%	0%	16%	0%	4%	24%	11%	12%	1%	0%
Cl.Nc1n[nH]c2cc(-c3ccccn3)ccc12 [GSK2189892]	0%	0%	11%	9%	2%	0%	0%	2%	16%	0%
CCOC(=O)N1CCC(n2cnc(-c3ccc(F)cc3)c2-c2ccnc(N)n2)CC1 [SB-219952]	31%	92.7%	1%	3%	26%	9%	28%	6%	11%	0%
CS(=O)(=O)Nc1ccc(-c2ccnc3[nH]ccc23)cc1 [GSK993273]	13%	30%	41%	26%	27%	51%	0%	11%	3%	15%
COc1cccc(OC)c1C(=O)Nc1cccc(-c2nn3ccccc3c2-c2ccnc(Nc3cccc(F)c3)n2)c1 [GSK361065]	0%	90%	0%	6%	10%	0%	10%	24%	0%	0%
Cn1ccc2ncnc(Oc3ccc(NC(=O)Nc4cnn(C(C)(C)C)c4)c(Cl)c3)c21	0%	38%	6%	13%	34%	45%	5%	19%	0%	24%
C[C@@H](Oc1cc(-n2cnc3ccc(-c4ccncc4)cc32)sc1C(N)=O)c1ccccc1Cl [GSK483724]	13%	49%	11%	8%	29%	21%	44%	13%	10%	7%
C[C@@H]1CNc2c(sc3ccc4nc(-c5ccncc5)ccc4c23)C(=O)N1	0%	0%	9%	0%	5%	9%	24%	9%	0%	0%
c1ccc(Oc2ccc(Nc3ccnc4ccc(-c5ccccn5)cc34)cc2)cc1 [GW407034]	17%	13%	57%	20%	11%	0%	0%	0%	7%	8%
COc1cc2nccc(Nc3ccc(Oc4ccccc4)cc3)c2cc1OC.Cl [GI261656]	5%	0%	0%	0%	0%	0%	0%	0%	3%	0%
